SRC3 TRFRET art: counter-screen for PPARgamma SRC-3 recruitment agonists: TR-FRET artefact; PPARgamma/SRC-3 format; active compounds read high; TR-FRET ratio at 8 µM; actives 0.39% (n = 99,000); in the data active = TR-FRET ratio above about 2000
SRC1 TRFRET art: counter-screen for PPARgamma SRC-1 recruitment agonists: TR-FRET artefact; actives 0.34% (n = 99,000); AID 1051; TR-FRET detection artefact counter-screen, emission ratio; active compounds read high; TR-FRET ratio at 8 µM; in the data active = TR-FRET ratio above about 2300
PPARg SRC-1 ag: promotes SRC-1 coactivator recruitment by human PPARgamma | P37231 | PPARgamma-SRC-1 coactivator recruitment biochemical assay | AID 631 | actives 0.41% (n = 200,000) | activation, % at 8 µM; in the data active = activation above about 19%;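 also: 0% = DMSO and 100% = reference agonist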
Target sequence (P37231 whole entry, looked up): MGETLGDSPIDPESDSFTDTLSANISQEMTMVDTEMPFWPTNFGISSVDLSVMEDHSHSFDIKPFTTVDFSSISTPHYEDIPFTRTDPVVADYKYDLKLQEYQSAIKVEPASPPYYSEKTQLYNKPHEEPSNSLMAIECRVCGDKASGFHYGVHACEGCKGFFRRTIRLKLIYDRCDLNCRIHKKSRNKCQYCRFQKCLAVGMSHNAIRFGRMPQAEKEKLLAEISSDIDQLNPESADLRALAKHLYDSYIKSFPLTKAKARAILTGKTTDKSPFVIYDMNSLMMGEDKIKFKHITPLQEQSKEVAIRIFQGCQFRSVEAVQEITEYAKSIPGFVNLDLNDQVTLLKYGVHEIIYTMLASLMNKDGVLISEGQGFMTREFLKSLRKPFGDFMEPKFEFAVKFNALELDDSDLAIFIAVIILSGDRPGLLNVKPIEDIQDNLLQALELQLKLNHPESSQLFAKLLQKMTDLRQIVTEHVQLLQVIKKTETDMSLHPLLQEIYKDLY
TR-FRET SRC-2 ct: counter-screen for PPARgamma SRC-2 recruitment agonists: TR-FRET artefact | TR-FRET ratio at 8 µM | actives 0.4% (n = 200,000) | active compounds read high | AID 1049; in the data active = TR-FRET ratio above about 2000
PPARg SRC-3 ag: agonists of human PPARgamma SRC-3 coactivator recruitment; P37231; biochemical PPARgamma/SRC-3 coactivator recruitment assay; activation, % at 8 µM; actives 0.26% (n = 200,000); in the data active = activation above about 23%;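 also: 0% = DMSO and 100% = reference agonist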
PPARg SRC-2 ag: agonists of SRC-2 recruitment by human PPARgamma | P37231 | PPARgamma LBD-SRC-2 recruitment, biochemical | activation, % at 8 µM | actives 0.34% (n = 200,000);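 also: 0% = vehicle and 100% = reference agonist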
PPARg SRC2 conf: human PPARgamma SRC-2 recruitment agonism, confirmation; shares compounds with PPARg SRC-3 ag; biochemical SRC-2 recruitment by PPARgamma; activation, % at 8 µM; actives 52% (n = 790);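 also: 0% = vehicle alone and 100% = reference agonist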
PPARg SRC1 conf: human PPARgamma SRC-1 recruitment agonism, confirmation | shares compounds with PPARg SRC-3 ag | PPARgamma–SRC-1 coactivator recruitment biochemical assay | activation, % at 8 µM | actives 43% (n = 790); in the data active = activation above about 20%;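 also: 0% = vehicle wells and 100% = reference agonist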
PPARg SRC3 ag: confirmation of agonists of SRC-3 recruitment by human PPARgamma | shares compounds with PPARg SRC-3 ag | biochemical PPARgamma-SRC-3 coactivator recruitment, agonist mode | activation, % at 8 µM | actives 29% (n = 790) | AID 1301; in the data active = activation above about 24%;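 also: 0% = vehicle wells and 100% = reference agonist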
The depositor's hits bear a star. Hits are enriched below; roughly 0.84% of the tested compounds scored in any of these assays. Rule as the data show it, unless noted: active = activation above about 22%; inactive = the rest.

CC(=O)c1c(C)[nH]c(C(=O)CN2C(=O)NC(C)(c3ccc(C)cc3)C2=O)c1C (stereo not drawn) was read as SRC3 TRFRET art 1365, SRC1 TRFRET art 1655, PPARg SRC-1 ag 1.0, TR-FRET SRC-2 ct 1617, PPARg SRC-3 ag -1.0 and PPARg SRC-2 ag -1.1.
C=CCSC1=Nc2cc(OC)c(OC)cc2C2=NC(=O)CN12 was read as SRC3 TRFRET art 1730, SRC1 TRFRET art 1868, PPARg SRC-1 ag 20.9*, TR-FRET SRC-2 ct 1797, PPARg SRC-3 ag 10.1, PPARg SRC-2 ag 15.0, PPARg SRC2 conf 29.3*, PPARg SRC1 conf 18.5 and PPARg SRC3 ag 17.9.
Screening CN1c2ccccc2-c2nc3ccccc3n2C1c1cccs1 (stereo not drawn) returned SRC3 TRFRET art 1669, SRC1 TRFRET art 1709, PPARg SRC-1 ag 4.6, TR-FRET SRC-2 ct 1595, PPARg SRC-3 ag 2.9 and PPARg SRC-2 ag -1.8.
Cn1c(C(=O)NCCCN2CCOCC2)cc2c(=O)n(C)c3ccccc3c21 was read as PPARg SRC-1 ag -1.0, TR-FRET SRC-2 ct 1527, PPARg SRC-3 ag -9.2 and PPARg SRC-2 ag 8.0.
CC(C)OC(=O)CNc1n[nH]c(=S)[nH]c1=O was read as SRC3 TRFRET art 4653*, SRC1 TRFRET art 5153*, PPARg SRC-1 ag 113.4*, TR-FRET SRC-2 ct 4518*, PPARg SRC-3 ag 74.0*, PPARg SRC-2 ag 128.8*, PPARg SRC2 conf 106.2*, PPARg SRC1 conf 77.9* and PPARg SRC3 ag 70.6*.
Screening Cc1oc(-c2ccc(Cl)cc2)nc1CN1CCCC(C(=O)NCCCN2CCCC2=O)C1 (stereo not drawn) returned PPARg SRC-1 ag 5.5, TR-FRET SRC-2 ct 1478, PPARg SRC-3 ag 10.7 and PPARg SRC-2 ag 2.0.
Screening COc1cccc(OCc2nc3c4cnn(-c5ccccc5)c4ncn3n2)c1 returned PPARg SRC-1 ag 9.9, TR-FRET SRC-2 ct 1589, PPARg SRC-3 ag 7.0 and PPARg SRC-2 ag 3.5.
For COC(=O)CCS(=O)(=O)c1nc(-c2ccccc2)cc(C(F)(F)F)n1 the results were PPARg SRC-1 ag 21.4*, TR-FRET SRC-2 ct 1639, PPARg SRC-3 ag 8.6, PPARg SRC-2 ag 5.2, PPARg SRC2 conf 7.5, PPARg SRC1 conf 16.1 and PPARg SRC3 ag 11.1.
Screening O=[N+]([O-])c1cc(-c2ccc(/C=N/c3nc4ccccn4c3-c3ccco3)o2)ccc1Cl returned PPARg SRC-1 ag 15.9, TR-FRET SRC-2 ct 1804, PPARg SRC-3 ag 27.0*, PPARg SRC-2 ag 15.6, PPARg SRC2 conf 11.8, PPARg SRC1 conf 5.8 and PPARg SRC3 ag 6.7.
For O=C(CNS(=O)(=O)c1ccc2ccccc2c1)OCC(=O)c1ccc(Br)s1 the results were PPARg SRC-1 ag 33.3*, TR-FRET SRC-2 ct 2540*, PPARg SRC-3 ag 68.7*, PPARg SRC-2 ag 60.9*, PPARg SRC2 conf 55.1*, PPARg SRC1 conf 35.1* and PPARg SRC3 ag 38.0*.
For CCOC(=O)/C(C#N)=C\c1ccc(CC)s1 the results were PPARg SRC-1 ag -4.3, TR-FRET SRC-2 ct 1512, PPARg SRC-3 ag -8.7 and PPARg SRC-2 ag -4.3.
`CCOC(=O)/C(C#N)=C\C=C1C=CN(C)C=C1` gave PPARg SRC-1 ag 24.2*, TR-FRET SRC-2 ct 1925, PPARg SRC-3 ag 21.4, PPARg SRC-2 ag 31.8*, PPARg SRC2 conf 14.6, PPARg SRC1 conf 9.1 and PPARg SRC3 ag 8.8.
Screening O=C(c1cc(-c2cccs2)nc2ccccc12)N1CCN(c2ccccc2)CC1 returned SRC3 TRFRET art 1579, SRC1 TRFRET art 2136, PPARg SRC-1 ag 5.3, TR-FRET SRC-2 ct 1793, PPARg SRC-3 ag 1.7 and PPARg SRC-2 ag 6.0.
CCOC(=O)c1c(-c2cccs2)csc1NC(=O)CCCC(=O)O was read as PPARg SRC-1 ag 12.9, TR-FRET SRC-2 ct 2153*, PPARg SRC-3 ag 19.4, PPARg SRC-2 ag 25.0*, PPARg SRC2 conf 25.0*, PPARg SRC1 conf 19.1 and PPARg SRC3 ag 19.4.
Screening COc1ccc(OC)c2c1C(=O)c1ccccc1C2=O returned PPARg SRC-1 ag 5.1, TR-FRET SRC-2 ct 1531, PPARg SRC-3 ag -1.5 and PPARg SRC-2 ag 6.8.
For Cc1cc(C)nc(NS(=O)(=O)c2ccc(NC(=O)CSc3nc(-c4ccccc4)c(C#N)c(=O)[nH]3)cc2)n1 the results were SRC3 TRFRET art 2218*, SRC1 TRFRET art 2109, PPARg SRC-1 ag 20.6*, TR-FRET SRC-2 ct 2049*, PPARg SRC-3 ag 10.7, PPARg SRC-2 ag 24.3*, PPARg SRC2 conf 13.7, PPARg SRC1 conf 11.1 and PPARg SRC3 ag 10.7.
`CC(=O)CCc1ccc(OC(=O)c2cccnc2)cc1` gave PPARg SRC-1 ag 4.5, TR-FRET SRC-2 ct 1983*, PPARg SRC-3 ag 0.6 and PPARg SRC-2 ag 25.9*.
For O=C(Nc1ccccc1)N1CCN(c2ncccn2)CC1 the results were PPARg SRC-1 ag 2.1, TR-FRET SRC-2 ct 1506, PPARg SRC-3 ag 11.3 and PPARg SRC-2 ag -6.2.
For Oc1ccc(N=Cc2cc(Br)c(N3CCOCC3)o2)cc1 the results were SRC3 TRFRET art 1705, SRC1 TRFRET art 1576, PPARg SRC-1 ag -6.2, TR-FRET SRC-2 ct 1652, PPARg SRC-3 ag 5.9 and PPARg SRC-2 ag -0.1.
Cn1c(=O)cc(SCC(=O)N2CCCC2)c2ccc(Cl)cc21 was read as PPARg SRC-1 ag 71.6*, TR-FRET SRC-2 ct 3299*, PPARg SRC-3 ag 86.8*, PPARg SRC-2 ag 87.2*, PPARg SRC2 conf 42.2*, PPARg SRC1 conf 29.1* and PPARg SRC3 ag 30.3*.
`O=C(COC(=O)CCc1c[nH]c(=O)[nH]1)Nc1cccc(Cl)c1` gave PPARg SRC-1 ag -0.3, TR-FRET SRC-2 ct 1648, PPARg SRC-3 ag -2.7 and PPARg SRC-2 ag -3.9.
CCC(NC(=O)c1ccccc1Br)c1ccccc1 (stereo not drawn) was read as SRC3 TRFRET art 1627, SRC1 TRFRET art 1860, PPARg SRC-1 ag 4.8, TR-FRET SRC-2 ct 1685, PPARg SRC-3 ag 2.1 and PPARg SRC-2 ag 3.1.
Cc1cc2cc(CNC(=O)c3cc4ccccc4o3)ccc2n1C was read as PPARg SRC-1 ag 21.5*, TR-FRET SRC-2 ct 2988*, PPARg SRC-3 ag 31.5*, PPARg SRC-2 ag 18.1, PPARg SRC2 conf 41.3*, PPARg SRC1 conf 31.8* and PPARg SRC3 ag 23.1.

Screening data from PubChem BioAssay.
